Experimental data reported in PubChem BioAssay (NCI).
Values joined by “and” are separate entries in the source; they are usually repeats but may differ in a detail not shown here. Equal entries are not always repeated. About 79,000 compounds went through this panel and 15% of them were active in at least one assay; those are over-represented in the sample as a whole. Some structures have more than one record in an assay (separate samples or runs), and their calls can disagree. Active and inactive are the calls of the source. Rule as the data show it: active = growth inhibition above about 70%; inactive = the rest.

How the values were obtained:
[1] = NCI Yeast Anticancer Drug Screen. Data for the mec2-1 strain (AID 157); settings: S. cerevisiae mec2-1 strain, stronger effect = higher value
Summary of the method: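 Vehicle-treated cultures served as reference for growth inhibition of compound-exposed mec2-1 yeast.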

[2] = NCI Yeast Anticancer Drug Screen. Data for the rad14 strain (AID 159);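 also: 0% = growth of vehicle-treated control cultures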; settings: S. cerevisiae rad14 strain growth inhibition, stronger effect = higher value
Summary of the method: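 Compound-treated yeast with a defined DNA-repair lesion; growth inhibition normalised to vehicle-treated cultures.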

[3] = NCI Yeast Anticancer Drug Screen. Data for the sgs1 mgt1 strain (AID 161);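 also: 0% = growth of cultures given vehicle only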; settings: S. cerevisiae sgs1 mgt1 strain, stronger effect = higher value
Summary of the method: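 Read-out: growth inhibition vs vehicle controls. Cells: mutant yeast strain deficient in DNA damage repair.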

[4] = NCI Yeast Anticancer Drug Screen. Data for the CLN2oe strain (AID 163);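 also: 0% = growth of vehicle-only control cultures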; settings: S. cerevisiae CLN2oe strain, stronger effect = higher value
Summary of the method: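 Inhibition relative to vehicle-treated yeast is reported. Cells: strain with genetic alteration in cell-cycle control, grown with compound.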

[5] = NCI Yeast Anticancer Drug Screen. Data for the cln2 rad14 strain (AID 165);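 also: 0% = growth equal to vehicle treated cultures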; settings: S. cerevisiae cln2 rad14 strain, stronger effect = higher value
Summary of the method: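 Each compound was tested on cln2 rad14 yeast. Inhibition of growth was calculated against vehicle-exposed controls.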

[6] = NCI Yeast Anticancer Drug Screen. Data for the bub3 strain (AID 167); settings: S. cerevisiae bub3 mutant strain, stronger effect = higher value
Summary of the method: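 Growth of a checkpoint-deficient yeast mutant is measured after compound exposure. Values represent inhibition relative to vehicle.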

[7] = NCI Yeast Anticancer Drug Screen. Data for the mlh1 strain (AID 171);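 also: 0% = growth of vehicle-treated control cultures of the same strain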; settings: S. cerevisiae mlh1 strain growth inhibition, stronger effect = higher value
Summary of the method: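 Vehicle-normalised growth inhibition of a repair- or checkpoint-altered yeast strain following compound treatment.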

[8] = NCI Yeast Anticancer Drug Screen. Data for the sgs1 strain (AID 173);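 also: 0% = growth of vehicle-only control cultures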; settings: S. cerevisiae sgs1 mutant, stronger effect = higher value
Summary of the method: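 Screen format: yeast with repair or checkpoint alterations, compound exposure, growth read relative to vehicle.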

[9] = NCI Yeast Anticancer Drug Screen. Data for the mlh1 rad18 strain (AID 175); settings: S. cerevisiae mlh1 rad18 strain growth inhibition, stronger effect = higher value
Summary of the method: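 Vehicle-treated cultures served as the reference for growth inhibition in a yeast strain carrying DNA damage repair alterations exposed to each compound.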

[10] = NCI Yeast Anticancer Drug Screen. Data for the rad18 strain (AID 177); settings: S. cerevisiae rad18 mutant growth inhibition, stronger effect = higher value
Summary of the method: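 Test articles were incubated with altered yeast defective in DNA damage repair. Results are given as inhibition of growth versus vehicle.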

[11] = NCI Yeast Anticancer Drug Screen. Data for the rad52 strain (AID 147);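 also: 0% = growth of vehicle-treated control cultures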; settings: S. cerevisiae rad52 mutant growth inhibition, stronger effect = higher value
Summary of the method: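 Vehicle-treated cultures served as the reference for growth inhibition of compound-exposed yeast bearing a DNA repair mutation.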

[12] = NCI Yeast Anticancer Drug Screen. Data for the wt1 strain (AID 149);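 also: 0% = growth of vehicle-treated wt1 cultures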; settings: S. cerevisiae wt1 strain (SPY 50644) growth inhibition, stronger effect = higher value
Summary of the method: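 Readout: yeast growth inhibition, normalised to vehicle controls, in the wt1 strain exposed to test compounds.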

[13] = NCI Yeast Anticancer Drug Screen. Data for the rad50EPP+ strain (AID 151);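 also: 0% = growth of vehicle-treated control cultures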; settings: S. cerevisiae rad50 mutant strain, stronger effect = higher value
Summary of the method: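 In this screen, rad50EPP+ yeast were exposed to compounds. Growth inhibition was scored against vehicle-treated controls.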

[14] = NCI Yeast Anticancer Drug Screen. Data for the mgt1 strain (AID 153); settings: S. cerevisiae mgt1 mutant growth inhibition, stronger effect = higher value
Summary of the method: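 mgt1 strain exposed; growth vs vehicle control recorded as inhibition.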

[15] = NCI Yeast Anticancer Drug Screen. Data for the rad50 strain (AID 155);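 also: 0% = growth of vehicle-only cultures of the same strain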; settings: S. cerevisiae rad50 strain growth inhibition, stronger effect = higher value
Summary of the method: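 Compounds were tested on a yeast strain with an engineered DNA damage repair alteration; the reported value is growth inhibition normalised to vehicle treatment.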

[16] = NCI Yeast Anticancer Drug Screen. Data for the wt2 strain (AID 169);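 also: 0% = growth of vehicle-treated yeast cultures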; settings: S. cerevisiae wt2 strain growth inhibition, stronger effect = higher value
Summary of the method: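 Inhibition of yeast growth was determined after compound treatment, normalised to controls receiving only vehicle.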

[17] = at 5.0 µM (retest, dose inferred, filed as 0.5)
[18] = at 50.0 µM (retest, dose inferred, filed as 5.0)

Measured: growth inhibition

c1ccc2[nH]c(-c3cscn3)nc2c1
inactive: [1]; [17] -12% | [1]; at 11.0 µM -3% | [1]; at 33.0 µM -6% | [1]; [18] 4% | [1]; at 50.0 µM 7.6% and 38.2% | [1]; at 100.0 µM -8% | [2]; at 1.2 µM -4% | [2]; at 3.7 µM -5% | [2]; at 11.0 µM -3% | [2]; at 33.0 µM -5% | [2]; at 100.0 µM -2% | [3]; [17] -3% | [3]; [18] 13% | [3]; at 50.0 µM -4% and -3% | [4]; at 1.2 µM -7% | [4]; at 3.7 µM -3% | [4]; at 11.0 µM -7% | [4]; at 33.0 µM -11% | [4]; at 100.0 µM -19% | [5]; [17] -25% | [5]; [18] -24% | [5]; at 50.0 µM -19.7% and 32.1% | [6]; at 1.2 µM 6% | [6]; at 3.7 µM 8% | [6]; [17] 5% | [6]; at 11.0 µM 12% | [6]; at 33.0 µM 36% | [6]; [18] 56% | [7]; at 1.2 µM -2% | [7]; at 3.7 µM -2% | [7]; at 11.0 µM -7% | [7]; at 33.0 µM -3% | [7]; at 100.0 µM 11% | [8]; at 1.2 µM -1% | [8]; at 3.7 µM -3% | [8]; at 11.0 µM -1% | [8]; at 33.0 µM -3% | [8]; at 100.0 µM -2% | [9]; [17] 14% | [9]; [18] 1% | [9]; at 50.0 µM -37% and 39.7% | [10]; at 1.2 µM -1% | [10]; at 3.7 µM -3% | [10]; at 11.0 µM -2% | [10]; at 33.0 µM 3% | [10]; at 100.0 µM 18%
33.4% (inactive) and 84.8% (active): [6]; at 50.0 µM
active: [6]; at 100.0 µM 70%

Cc1ccc(N=Nc2ccc(O)c(=O)cc2)cc1
8.6% (inactive) and 88.3% (active): [1]; at 50.0 µM
-6.6% (inactive) and 86.5% (active): [9]; at 50.0 µM
-18.2% (inactive) and 82.3% (active): [15]; at 50.0 µM
active: [11]; at 33.0 µM 89% | [11]; at 100.0 µM 93% | [12]; at 33.0 µM 78% | [12]; at 100.0 µM 91% | [13]; at 100.0 µM 87% | [14]; at 33.0 µM 86% | [14]; at 100.0 µM 91% | [15]; at 33.0 µM 83% | [15]; [18] 81% | [15]; at 100.0 µM 92% | [1]; at 33.0 µM 82% | [1]; at 100.0 µM 91% | [2]; at 33.0 µM 84% | [2]; at 100.0 µM 92% | [3]; [18] 95% | [4]; at 33.0 µM 83% | [4]; at 100.0 µM 93% | [6]; at 33.0 µM 90% | [6]; [18] 91% | [6]; at 100.0 µM 92% | [16]; at 33.0 µM 87% | [16]; at 100.0 µM 94% | [7]; at 33.0 µM 83% | [7]; at 100.0 µM 90% | [8]; at 33.0 µM 85% | [8]; at 100.0 µM 93% | [9]; [18] 90% | [10]; at 33.0 µM 86% | [10]; at 100.0 µM 93%
-6.8% (inactive) and 87.5% (active): [6]; at 50.0 µM
inactive: [11]; at 1.2 µM -11% | [11]; at 3.7 µM 1% | [11]; at 11.0 µM 54% | [12]; at 1.2 µM 1% | [12]; at 3.7 µM 25% | [12]; at 11.0 µM 37% | [13]; at 1.2 µM -31% | [13]; at 3.7 µM -64% | [13]; at 11.0 µM -24% | [13]; at 33.0 µM 62% | [14]; at 1.2 µM 8% | [14]; at 3.7 µM 29% | [14]; at 11.0 µM 56% | [15]; at 1.2 µM 4% | [15]; at 3.7 µM 5% | [15]; [17] 17% | [15]; at 11.0 µM 42% | [1]; at 1.2 µM -13% | [1]; at 3.7 µM -7% | [1]; [17] -2% | [1]; at 11.0 µM 26% | [1]; [18] 43% | [2]; at 1.2 µM -3% | [2]; at 3.7 µM 1% | [2]; at 11.0 µM 47% | [3]; [17] 53% | [4]; at 1.2 µM -2% | [4]; at 3.7 µM 16% | [4]; at 11.0 µM 47% | [6]; at 1.2 µM -6% | [6]; at 3.7 µM 3% | [6]; [17] 6% | [6]; at 11.0 µM 49% | [16]; at 1.2 µM -4% | [16]; at 3.7 µM 21% | [16]; at 11.0 µM 48% | [7]; at 1.2 µM 3% | [7]; at 3.7 µM 5% | [7]; at 11.0 µM 47% | [8]; at 1.2 µM 7% | [8]; at 3.7 µM 28% | [8]; at 11.0 µM 57% | [9]; [17] 9% | [10]; at 1.2 µM 0% | [10]; at 3.7 µM 22% | [10]; at 11.0 µM 50%
-10.6% (inactive) and 89.8% (active): [3]; at 50.0 µM

CCCCCOC(=S)SC(=O)OCC
active: [11]; at 100.0 µM 94% | [14]; at 100.0 µM 92% | [15]; at 33.0 µM 84% | [15]; [18] 95% | [15]; at 50.0 µM 98% | [15]; at 100.0 µM 95% | [1]; [18] 95% | [1]; at 50.0 µM 98.5% | [1]; at 100.0 µM 86% | [2]; at 100.0 µM 92% | [3]; [18] 97% | [3]; at 50.0 µM 97.7% | [6]; at 33.0 µM 82% | [6]; [18] 96% | [6]; at 50.0 µM 96.8% | [6]; at 100.0 µM 94% | [16]; at 100.0 µM 90% | [7]; at 100.0 µM 95% | [8]; at 33.0 µM 90% | [8]; at 100.0 µM 97% | [9]; [18] 96% | [9]; at 50.0 µM 96.6% | [10]; at 33.0 µM 90% | [10]; at 100.0 µM 98%
inactive: [11]; at 1.2 µM 0% | [11]; at 3.7 µM 7% | [11]; at 11.0 µM 27% | [11]; at 33.0 µM 63% | [12]; at 1.2 µM -4% | [12]; at 3.7 µM -1% | [12]; at 11.0 µM 8% | [12]; at 33.0 µM 35% | [12]; at 100.0 µM 64% | [13]; at 1.2 µM -3% | [13]; at 3.7 µM 9% | [13]; at 11.0 µM 18% | [13]; at 33.0 µM 30% | [13]; at 100.0 µM 36% | [14]; at 1.2 µM -4% | [14]; at 3.7 µM -2% | [14]; at 11.0 µM 6% | [14]; at 33.0 µM 37% | [15]; at 1.2 µM 1% | [15]; at 3.7 µM 32% | [15]; [17] 20% | [15]; at 11.0 µM 51% | [1]; at 1.2 µM -3% | [1]; at 3.7 µM 3% | [1]; [17] 27% | [1]; at 11.0 µM 26% | [1]; at 33.0 µM 48% | [2]; at 1.2 µM -5% | [2]; at 3.7 µM -4% | [2]; at 11.0 µM 12% | [2]; at 33.0 µM 42% | [3]; [17] 33% | [4]; at 1.2 µM -7% | [4]; at 3.7 µM -6% | [4]; at 11.0 µM -7% | [4]; at 33.0 µM 1% | [4]; at 100.0 µM 30% | [6]; at 1.2 µM 2% | [6]; at 3.7 µM 6% | [6]; [17] 55% | [6]; at 11.0 µM 40% | [16]; at 1.2 µM -4% | [16]; at 3.7 µM 6% | [16]; at 11.0 µM 4% | [16]; at 33.0 µM 39% | [7]; at 1.2 µM -1% | [7]; at 3.7 µM 2% | [7]; at 11.0 µM 14% | [7]; at 33.0 µM 63% | [8]; at 1.2 µM -3% | [8]; at 3.7 µM 4% | [8]; at 11.0 µM 45% | [9]; [17] 43% | [10]; at 1.2 µM -5% | [10]; at 3.7 µM 5% | [10]; at 11.0 µM 33%
